# In the supplement of paper PMC6555819:
# What was measured:
# Assay in all cases: PBM binding z-score (relative to random genomic background probes); higher = stronger binding; sequences stand for … in GC…GCGATTGACAGCGTAGAATGAAGG
# [1] = test system: FXR:RXRa (NR concentration 270 nM, RXRa partner concentration 90 nM)
# Procedure, shortened: (§1)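 For binding z-scores, the reference was random background probes on custom Agilent 4×180K protein-binding microarrays. These arrays were incubated 1 h with ligand-free nuclear receptor dimers in PBS pH 7.4, 2% milk, 0.02% Triton X-100, 1 mM DTT, 0.2 mg/mL BSA and 0.4 mg/ml salmon testes DNA. Fluorescence was scanned after antibody detection of each partner (one per run) and regression-normalized.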
# [2] = test system: LXRa:RXRa (NR concentration 270 nM, RXRa partner concentration 90 nM)
# Procedure, shortened: as §1
# [3] = test system: LXRa homodimer (NR concentration 270 nM)
# Procedure, shortened: as §1
# [4] = test system: LXRb:RXRa (NR concentration 270 nM, RXRa partner concentration 90 nM)
# Procedure, shortened: as §1
# [5] = test system: LXRb homodimer (NR concentration 270 nM)
# Procedure, shortened: as §1
# [6] = test system: PPARa:RXRa (NR concentration 270 nM, RXRa partner concentration 90 nM)
# Procedure, shortened: as §1
# [7] = test system: PPARg:RXRa (NR concentration 180 nM, RXRa partner concentration 90 nM)
# Procedure, shortened: as §1
# [8] = test system: PPARg:RXRa 270nM:90nM, anti-RXR (NR concentration 270 nM, RXRa partner concentration 90 nM)
# Procedure, shortened: as §1
# [9] = test system: PPARg:RXRa 30nM:10nM, anti-RXR (NR concentration 30 nM, RXRa partner concentration 10 nM)
# Procedure, shortened: as §1
# [10] = test system: PPARg:RXRa 90nM:30nM, anti-RXR (NR concentration 90 nM, RXRa partner concentration 30 nM)
# Procedure, shortened: as §1
Sequence,PBM binding z-score [1],PBM binding z-score [2],PBM binding z-score [3],PBM binding z-score [4],PBM binding z-score [5],PBM binding z-score [6],PBM binding z-score [7],PBM binding z-score [8],PBM binding z-score [9],PBM binding z-score [10]
CGAACTAGGTCATTGACAGGACAGTAAATAGTAA,4.05,2.93,0.467,2.31,-0.338,4.66,7.77,6.44,3.43,5.8
ACTTACGTGTCAACGAGGTTATAGCACGCGTATA,0.812,1.03,0.113,1.02,0.0422,1.84,0.927,0.653,0.374,0.627
ACTAGTTGGTCAGCTGAGTTCACACACAATTCGG,1.06,1.59,1.72,1.59,0.275,1.65,0.747,0.792,0.098,0.251
TTACCAAGGTGAGCTGAGGTCGTAGATCCAACTC,2.54,0.614,-0.687,0.401,-1.29,1.78,0.268,0.85,-0.191,0.588
GCTAGCAGGCCATTGGGGTCACTCAATGACGGGC,2.93,2.47,-0.298,3.06,-0.749,4.28,1.95,3.1,0.521,2.17
GCTGCTAGGTCAGGTTGGTCAGGTAACGGGTACG,1.37,0.789,-0.109,0.63,0.124,1.5,0.626,0.972,-0.553,0.573
ATCTCTAGGAAAAAGTTCAGTGAATCCCGAGGAT,0.0166,0.275,0.466,0.0384,0.735,0.653,1.18,3.25,1.41,2.47
CCAACTGGGCCAAGGTCATTGATCAGTCAAAGCA,2.96,2.9,0.591,2.91,-0.522,4.3,4.16,4.06,1.82,3.3
GCGACTGGGGCATCAGCAGCTTACCATAACTTAA,-0.818,-0.694,-0.417,-0.0189,-1.2,0.137,0.465,0.329,-0.116,-0.198
CAAACTTGGTCACAGAGGTCAAAGTCCGTGCGTA,5.4,5.01,5.81,5.15,1.63,5.31,4.74,5.07,2.04,4.21
TAAATGAGGTTATAAGATCAGGGAACGTTGCAAA,1.94,2.28,0.212,1.55,0.646,2.85,2.1,2.73,2.19,2.51
CCTACTGAGCCACGAAAGGTCATTGATTCAGTGA,3.68,5.05,5.31,4.22,1.09,4.21,1.27,2.77,0.973,1.93
